Bioassay records from PubChem BioAssay.
LYPLA1 counter: LYPLA1 inhibitors, primary screen, counter-screen for PME1 inhibitor project, biochemical, fluorescence polarization, FP-Rh probe ABPP | Acyl-protein thioesterase 1 (Homo sapiens), O75608 | 320,000 compounds, 0.16% hits | recombinant LYPLA1 | AID 2174, 2009 | inhibition, % at 5.9 µM;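 active = inhibition above the mean of all tested compounds plus 3 SD, set per campaign, cut at about 14% in these data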;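 note: inhibitors block serine hydrolase probe labeling of LYPLA1 so polarization falls; 0% = enzyme with DMSO and 100% = wells lacking LYPLA1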
Target sequence (O75608 whole entry, looked up): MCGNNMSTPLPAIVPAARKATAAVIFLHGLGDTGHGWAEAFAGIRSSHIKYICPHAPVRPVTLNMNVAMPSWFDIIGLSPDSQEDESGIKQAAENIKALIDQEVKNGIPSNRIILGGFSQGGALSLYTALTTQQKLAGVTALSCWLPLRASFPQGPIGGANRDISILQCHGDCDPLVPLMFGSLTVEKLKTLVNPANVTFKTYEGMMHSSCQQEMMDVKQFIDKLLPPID
PP5 inh: PP5 phosphatase inhibitors, primary screen, biochemical, fluorescence. purified PP5c, OMFP substrate fluorescence. 320,000 compounds, 0.18% hits. AID 1987, 2009. inhibition, % at 6.7 µM. Serine/threonine-protein phosphatase 5 (Homo sapiens), P53041;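 active = inhibition above the campaign's mean inhibition across all tested compounds plus 3 SD, cut at about 9.5% in these data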;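 note: 0% = DMSO only and 100% = 100 µM cantharidin control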
PP1 counter: PP1-alpha phosphatase inhibitors, primary screen, counter-screen for PP5 inhibitor project, biochemical, fluorescence, OMFP substrate, single point; purified PP1alpha; inhibition, % at 6.7 µM; 320,000 compounds, 0.9% hits;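 active = inhibition above the mean inhibition of all tested compounds plus 3 SD, computed separately for each screening campaign, cut at about 15% in these data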
Target sequence (P62136 whole entry, looked up): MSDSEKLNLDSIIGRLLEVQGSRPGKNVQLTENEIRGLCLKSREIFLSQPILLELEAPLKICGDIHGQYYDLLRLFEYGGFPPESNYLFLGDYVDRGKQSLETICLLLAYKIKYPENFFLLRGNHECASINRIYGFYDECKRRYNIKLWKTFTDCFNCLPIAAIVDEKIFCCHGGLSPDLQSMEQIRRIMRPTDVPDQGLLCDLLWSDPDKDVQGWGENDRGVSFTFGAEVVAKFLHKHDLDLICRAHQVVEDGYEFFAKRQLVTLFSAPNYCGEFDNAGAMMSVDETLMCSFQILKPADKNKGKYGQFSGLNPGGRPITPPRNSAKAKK
PME-1 primary: PME-1 inhibitors via competitive probe labeling, primary screen, biochemical, fluorescence polarization, FP-Rh probe, HTS; Protein phosphatase methylesterase 1 (Homo sapiens), Q9Y570; recombinant PME-1; inhibition, % at 5.9 µM; 320,000 compounds, 0.53% hits; AID 2130, 2009;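 active = inhibition above the campaign mean of all compounds plus 3 SD, cut at about 26% in these data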;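 note: competitive labeling of PME-1 active site by serine hydrolase directed probe; 0% = PME-1 with DMSO and 100% = wells lacking PME-1 enzyme; inhibitors block probe labeling so polarization falls and inhibition rises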
Fam108B inh: mouse Fam108B serine hydrolase inhibitors, primary screen, counter-screen for RBBP9 inhibitor project, biochemical, fluorescence polarization; recombinant Fam108B, FP-Rh probe fluorescence polarization; inhibition, % at 9.51 µM; 300,000 compounds, 0.33% hits; AID 1947, 2009;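 active = inhibition above the screen mean inhibition plus 3 SD, computed separately per campaign, cut at about 18% in these data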;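 note: inhibitors lower polarization as less probe binds the enzyme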
LYPLA2 inh: LYPLA2 inhibitors, primary screen, counter-screen for PME1 inhibitor project, biochemical, fluorescence polarization, FP-Rh probe ABPP; 320,000 compounds, 0.38% hits; recombinant LYPLA2; inhibition, % at 5.9 µM; Acyl-protein thioesterase 2 (Homo sapiens), O95372;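 active = inhibition above the screen-wide mean plus 3 SD, limit set per campaign, cut at about 26% in these data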;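 note: 0% = LYPLA2 with DMSO and 100% = wells lacking LYPLA2 enzyme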
PP1 confirm: PP1 phosphatase inhibitors, confirmation, biochemical, fluorescence, OMFP substrate, triplicate; purified PP1alpha; 1,900 compounds, 52% hits; shares compounds with PP1 counter; inhibition, % at 6.7 µM; AID 2358, 2010;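 active = mean PP1 inhibition above a set limit taken from the earlier primary screen, cut at about 15% in these data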
PP5 counter: PP5 phosphatase inhibition by PP1 hits, confirmation, counter-screen for PP1 inhibitor project, biochemical, fluorescence, triplicate; shares compounds with PP1 counter; purified PP5c, OMFP fluorescence; inhibition, % at 6.7 µM; 1,900 compounds, 4% hits;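 active = mean PP5 inhibition over triplicate wells above about 9.5% taken from the earlier PP1 screen, limit read from the data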
* hit, by the source's call. In the library only some 1.8% were active in any assay of this set; here they are far more common.

CC(C)(C)OC(=O)NCCCCCNC(=O)c1[nH]cnc1C(=O)NC1CCN(C(=O)OC(C)(C)C)CC1 was read as LYPLA1 counter 4.9, PP5 inh -0.5, PP1 counter -4.0, PME-1 primary 0.2 and LYPLA2 inh 6.8.
Screening O=C(CSc1nc2ccccc2c2nc3ccccc3n12)NCc1ccco1 returned LYPLA1 counter -13.1, PP5 inh 1.1, PP1 counter 30.7*, PME-1 primary -42.8, Fam108B inh -26.3, LYPLA2 inh -20.9, PP1 confirm 20.3* and PP5 counter 0.1.
Screening CN(c1ccccc1)S(=O)(=O)c1ccc(C(=O)Nc2nnc(-c3ccco3)o2)cc1 returned LYPLA1 counter -1.7, PP5 inh 5.5, PP1 counter 22.3*, PME-1 primary -1.1, Fam108B inh 8.2, LYPLA2 inh -3.7, PP1 confirm 20.4* and PP5 counter 2.4.
Screening C#CCOCCOCCOCCNc1nc(N2CCN(C(=O)CCCCCCCCCCNC(=O)Cn3cc(CCCCCN)nn3)CC2)nc(N2CCN(C(=O)CCCCCCCCCCNC(=O)[C@H]([C@@H](C)CC)n3cc(CCCCN=C(N)N)nn3)CC2)n1 returned LYPLA1 counter 2.7, PP5 inh 3.4, PP1 counter 70.5*, PME-1 primary 1.1, Fam108B inh 6.5, LYPLA2 inh 23.7, PP1 confirm 55.1* and PP5 counter 0.7.
For O=c1[nH]c(C2CCCN(S(=O)(=O)c3cccc(Cl)c3)C2)nc2c1nnn2Cc1ccc2c(c1)OCCO2 (stereo unspecified) the results were LYPLA1 counter -10.6, PP5 inh 1.6, PP1 counter 23.7*, PME-1 primary 9.8, Fam108B inh -12.2, LYPLA2 inh -9.9, PP1 confirm 10.8 and PP5 counter 0.6.
`COc1cc(Br)cc(/C=N/NC(=O)Cc2ccccc2)c1O` gave LYPLA1 counter 3.4, PP5 inh 0.9, PP1 counter 18.9*, PME-1 primary 5.4, Fam108B inh 1.2, LYPLA2 inh 5.5, PP1 confirm 14.3 and PP5 counter -4.3.
For Cc1cc(C(=O)CS(=O)(=O)c2ccc(F)cc2)cc(C)c1O the results were LYPLA1 counter -1.9, PP5 inh -0.7, PP1 counter -3.0, PME-1 primary -0.2, Fam108B inh -5.5 and LYPLA2 inh 0.1.
`COc1ccccc1CNc1ccc([N+](=O)[O-])cc1C` gave LYPLA1 counter -0.1, PP5 inh 2.1, PP1 counter 4.1, PME-1 primary -4.6, Fam108B inh -0.3 and LYPLA2 inh 2.5.
For COc1ccccc1N1CCN(CCCCN2C(=O)C3CCCCN3C2=O)CC1 (stereo unspecified) the results were LYPLA1 counter -3.5, PP5 inh 0.8, PP1 counter -2.8, PME-1 primary -1.5, Fam108B inh 0.2 and LYPLA2 inh -3.9.
O=C(N/N=C/c1ccc2c(c1)OCO2)c1ccc(NC(=O)c2ccc(F)cc2)cc1 was read as LYPLA1 counter -9.1, PP5 inh 3.9, PP1 counter 18.9*, PME-1 primary -9.0, Fam108B inh -8.7, LYPLA2 inh -16.8, PP1 confirm 30.1* and PP5 counter -2.5.
For C#CCOCCOCCOCCNc1nc(N2CCN(C(=O)[C@H]([C@@H](C)CC)n3cc([C@@H](N)CO)nn3)CC2)nc(N2CCN(C(=O)[C@H](Cc3cc4ccccc4[nH]3)n3cc([C@@H](N)Cc4ccc(O)cc4)nn3)CC2)n1 the results were LYPLA1 counter -3.9, PP5 inh 8.1, PP1 counter 23.8*, PME-1 primary -6.4, Fam108B inh 1.9, LYPLA2 inh 2.0, PP1 confirm -6.1 and PP5 counter 2.4.
COc1ccc(/C=C2\SC(=O)N(CC(=O)NNC(=O)c3ccccc3O)C2=O)cc1 was read as LYPLA1 counter -12.2, PP5 inh 1.3, PP1 counter 17.8*, PME-1 primary -12.4, Fam108B inh -7.2, LYPLA2 inh -20.1, PP1 confirm 22.8* and PP5 counter -5.5.
Screening Cc1cccc2sc(NNC(=O)c3ccc(S(=O)(=O)N4CCCC(C)C4)cc3)nc12 (stereo unspecified) returned LYPLA1 counter -1.4, PP5 inh 4.8, PP1 counter 10.3, PME-1 primary 3.7, Fam108B inh 10.6 and LYPLA2 inh 4.3.
`O=C(N/C=C\c1ccccc1)NCc1ccc(Cl)cc1` gave LYPLA1 counter -4.5, PP5 inh -1.4, PP1 counter -1.0, PME-1 primary -7.8, Fam108B inh -4.8 and LYPLA2 inh -15.1.
`CCN1CCN(c2ccc(S(=O)(=O)N3CCCCC3)cc2NC(=O)c2sccc2C)CC1` gave LYPLA1 counter -2.9, PP5 inh 0.5, PP1 counter 0.1, PME-1 primary -8.6, Fam108B inh -3.1 and LYPLA2 inh -6.0.
For COc1ccc(C(=O)N=S2CCN(C(=O)c3ccc(Cl)cc3)CC2)cc1 the results were LYPLA1 counter 0.1, PP5 inh 3.6, PP1 counter -2.1, PME-1 primary -6.0, Fam108B inh -2.5 and LYPLA2 inh -2.2.
Screening Cc1c(C)c2ccc(OCC(=O)NCCN3CCOCC3)cc2oc1=O returned LYPLA1 counter -0.8, PP5 inh -0.3, PP1 counter -5.3, PME-1 primary 2.5, Fam108B inh 6.3 and LYPLA2 inh 1.0.
Screening Cc1ccc(S(=O)(=O)NCC(C)n2nc(C)nc2C)cc1 (stereo unspecified) returned LYPLA1 counter -2.5, PP5 inh -1.6, PP1 counter -4.2, PME-1 primary -2.7, Fam108B inh 0.9 and LYPLA2 inh -4.3.
`CCCCCCC[C@H](N)[C@H](O)C(=O)N(C)[C@@H](CCS(C)=O)C(=O)N[C@@H](Cc1ccc(O)cc1)C(=O)N[C@@H](Cc1ccc(O)cc1)C(=O)O` (stereo partly specified) gave LYPLA1 counter -3.4, PP5 inh 88.3*, PP1 counter 95.2*, PME-1 primary 3.4, Fam108B inh 4.7, LYPLA2 inh 4.3, PP1 confirm 95.1* and PP5 counter 86.4*.
Screening C#CCOCCOCCOCCNc1nc(N2CCN(C(=O)CCCCCCCCCCNC(=O)[C@H]([C@@H](C)CC)n3cc(CCCCCN)nn3)CC2)nc(N2CCN(C(=O)CCCCCCCCCCNC(=O)[C@H](CCCCN)n3cc(CCCC(=O)O)nn3)CC2)n1 returned LYPLA1 counter -0.2, PP5 inh 2.7, PP1 counter 15.1, PME-1 primary -3.3, Fam108B inh 3.5 and LYPLA2 inh 15.2.
